Data: PubChem BioAssay
A number with no mark means an inactive call. Some of the results follow. Activity calls are given as the source filed them. Rule as the data show it, unless noted: active = inhibition above about 30%; inactive = the rest.

Tests used:
[1] = biological target: Nuclear receptor coactivator 3 (Homo sapiens) (UniProt Q9Y6Q9); experiment: NCOA3 GAL4-fusion reporter inhibition – cell-based, luminescence, quadruplicate, confirmation (AID 588792;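 active = mean inhibition over 43.08%, the solvent-only control mean plus 3 SD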;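 also: 0% = DMSO treated cells and 100% = gossypol at 36 µM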); conditions: HEK293 GAL4-SRC3 luciferase reporter, at 3.6 µM, hits give high values
Nuclear receptor coactivator 3 (Homo sapiens), sequence (Q9Y6Q9 whole entry, looked up, the tested form may be a part): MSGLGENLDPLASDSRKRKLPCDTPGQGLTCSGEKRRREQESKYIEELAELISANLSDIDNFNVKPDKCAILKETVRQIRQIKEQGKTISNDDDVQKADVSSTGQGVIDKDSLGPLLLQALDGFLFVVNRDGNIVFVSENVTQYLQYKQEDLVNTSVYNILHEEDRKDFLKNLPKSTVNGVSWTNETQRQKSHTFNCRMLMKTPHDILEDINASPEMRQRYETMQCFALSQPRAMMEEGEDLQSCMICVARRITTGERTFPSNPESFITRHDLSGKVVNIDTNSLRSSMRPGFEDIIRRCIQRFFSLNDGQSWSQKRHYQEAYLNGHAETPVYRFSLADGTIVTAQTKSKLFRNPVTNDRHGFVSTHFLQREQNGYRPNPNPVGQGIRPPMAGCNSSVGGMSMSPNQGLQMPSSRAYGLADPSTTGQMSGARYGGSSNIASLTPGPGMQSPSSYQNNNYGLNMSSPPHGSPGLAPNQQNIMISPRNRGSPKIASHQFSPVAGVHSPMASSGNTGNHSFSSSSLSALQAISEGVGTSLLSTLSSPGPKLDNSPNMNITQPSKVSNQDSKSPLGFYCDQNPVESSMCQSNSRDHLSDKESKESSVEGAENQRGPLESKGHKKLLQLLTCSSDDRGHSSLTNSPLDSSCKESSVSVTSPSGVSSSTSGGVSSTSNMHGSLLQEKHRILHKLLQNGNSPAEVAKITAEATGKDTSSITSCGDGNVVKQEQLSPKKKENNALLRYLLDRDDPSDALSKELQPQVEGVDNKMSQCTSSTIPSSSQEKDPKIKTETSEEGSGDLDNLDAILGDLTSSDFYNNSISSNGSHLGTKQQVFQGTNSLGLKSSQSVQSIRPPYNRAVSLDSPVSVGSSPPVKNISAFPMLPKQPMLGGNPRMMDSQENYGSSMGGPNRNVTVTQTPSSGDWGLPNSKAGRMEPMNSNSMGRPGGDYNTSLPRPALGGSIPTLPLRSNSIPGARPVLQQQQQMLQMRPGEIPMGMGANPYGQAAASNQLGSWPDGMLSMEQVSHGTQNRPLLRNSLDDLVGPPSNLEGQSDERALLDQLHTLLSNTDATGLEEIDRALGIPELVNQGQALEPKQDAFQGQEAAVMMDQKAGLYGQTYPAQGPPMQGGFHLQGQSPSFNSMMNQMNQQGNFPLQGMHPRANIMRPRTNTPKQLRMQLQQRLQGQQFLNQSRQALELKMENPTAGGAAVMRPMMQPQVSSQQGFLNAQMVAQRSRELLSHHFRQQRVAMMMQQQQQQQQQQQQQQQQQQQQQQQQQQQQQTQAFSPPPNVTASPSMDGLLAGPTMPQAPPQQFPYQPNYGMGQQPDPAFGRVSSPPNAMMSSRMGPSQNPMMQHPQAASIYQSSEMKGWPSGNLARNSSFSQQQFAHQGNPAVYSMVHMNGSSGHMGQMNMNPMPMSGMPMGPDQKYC

[2] = test system: transactivating tegument protein VP16 (Human herpesvirus 1), Gal4-VP16 luciferase reporter; experiment: repression of VP16-driven luciferase reporter – cell-based, luminescence, high throughput, counter-screen for SRC3 inhibitor project (AID 588794); conditions: mammalian cells, at 3.6 µM, hits give high values
[3] = biological target: Nuclear receptor coactivator 1 (Homo sapiens) (UniProt Q15788); experiment: NCOA1 GAL4-fusion reporter inhibition – cell-based, luminescence, quadruplicate, confirmation (AID 588820;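 active = mean inhibition above 46.68%, the untreated control wells mean plus 3 SD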;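 also: 0% = DMSO wells and 100% = gossypol 36 µM treated wells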); conditions: HEK293 GAL4-SRC1 luciferase reporter, at 3.6 µM, hits give high values
Nuclear receptor coactivator 1 (Homo sapiens), sequence (Q15788 whole entry, looked up, the tested form may be a part): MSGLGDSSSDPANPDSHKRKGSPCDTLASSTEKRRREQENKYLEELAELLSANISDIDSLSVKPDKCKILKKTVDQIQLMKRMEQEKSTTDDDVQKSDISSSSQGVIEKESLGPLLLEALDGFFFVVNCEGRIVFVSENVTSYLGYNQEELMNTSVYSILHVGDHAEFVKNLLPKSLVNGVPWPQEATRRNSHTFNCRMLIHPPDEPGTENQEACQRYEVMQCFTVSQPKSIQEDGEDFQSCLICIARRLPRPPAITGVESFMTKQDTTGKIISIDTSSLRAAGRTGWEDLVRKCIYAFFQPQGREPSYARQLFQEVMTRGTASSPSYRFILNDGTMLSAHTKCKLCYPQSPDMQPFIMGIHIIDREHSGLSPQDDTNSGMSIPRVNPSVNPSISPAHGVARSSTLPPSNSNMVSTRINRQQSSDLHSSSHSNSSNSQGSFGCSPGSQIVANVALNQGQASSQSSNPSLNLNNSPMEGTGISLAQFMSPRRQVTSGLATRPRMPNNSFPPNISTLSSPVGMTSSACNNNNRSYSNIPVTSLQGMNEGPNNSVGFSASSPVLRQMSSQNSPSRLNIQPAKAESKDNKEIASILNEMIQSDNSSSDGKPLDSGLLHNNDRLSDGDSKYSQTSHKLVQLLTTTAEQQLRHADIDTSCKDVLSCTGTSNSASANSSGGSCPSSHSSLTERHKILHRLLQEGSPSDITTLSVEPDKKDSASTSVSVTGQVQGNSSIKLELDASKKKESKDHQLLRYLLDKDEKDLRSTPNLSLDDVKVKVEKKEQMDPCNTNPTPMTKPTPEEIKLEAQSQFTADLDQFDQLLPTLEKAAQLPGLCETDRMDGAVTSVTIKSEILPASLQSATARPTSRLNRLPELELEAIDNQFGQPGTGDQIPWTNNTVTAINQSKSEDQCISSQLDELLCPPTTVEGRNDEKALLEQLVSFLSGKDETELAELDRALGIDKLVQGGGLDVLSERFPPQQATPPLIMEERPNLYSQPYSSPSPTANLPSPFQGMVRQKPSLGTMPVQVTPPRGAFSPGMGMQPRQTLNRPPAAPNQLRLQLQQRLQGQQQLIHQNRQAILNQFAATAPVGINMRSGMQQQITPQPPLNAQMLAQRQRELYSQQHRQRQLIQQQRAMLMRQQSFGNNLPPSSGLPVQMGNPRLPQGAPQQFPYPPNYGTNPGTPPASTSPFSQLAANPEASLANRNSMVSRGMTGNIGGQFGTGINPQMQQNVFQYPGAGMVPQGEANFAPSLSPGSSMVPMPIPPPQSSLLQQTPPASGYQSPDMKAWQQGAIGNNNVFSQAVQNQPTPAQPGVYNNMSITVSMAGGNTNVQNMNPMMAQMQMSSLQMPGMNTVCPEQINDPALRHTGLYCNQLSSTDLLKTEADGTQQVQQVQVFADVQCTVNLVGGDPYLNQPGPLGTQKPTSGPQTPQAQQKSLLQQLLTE

[4] = repression of VP16-driven luciferase reporter – cell-based, luminescence, high throughput, counter-screen for SRC1 inhibitor project (AID 588824; in the data active = inhibition above about 25%); conditions: cell-based VP16 transactivation luciferase luminescence; at 3.6 µM; hits give high values
[5] = biological target: Photoreceptor-specific nuclear receptor (Homo sapiens) (UniProt Q9Y5X4); experiment: retest of NR2E3-NCOR disrupting agonists – cell-based, luminescence, CHO-S two-hybrid, confirmation (AID 624378;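 active = average inhibition above a cutoff equal to the mean inhibition of all tested compounds plus one SD, cut at about 70% in these data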;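 also: 0% = DMSO in NR2E3 cells and 100% = DMSO in cells lacking NR2E3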); conditions: CHO-S mammalian two-hybrid NR2E3-NCOR, luciferase luminescence; at 3.98 µM; hits give high values
Photoreceptor-specific nuclear receptor (Homo sapiens), sequence (Q9Y5X4 whole entry, looked up): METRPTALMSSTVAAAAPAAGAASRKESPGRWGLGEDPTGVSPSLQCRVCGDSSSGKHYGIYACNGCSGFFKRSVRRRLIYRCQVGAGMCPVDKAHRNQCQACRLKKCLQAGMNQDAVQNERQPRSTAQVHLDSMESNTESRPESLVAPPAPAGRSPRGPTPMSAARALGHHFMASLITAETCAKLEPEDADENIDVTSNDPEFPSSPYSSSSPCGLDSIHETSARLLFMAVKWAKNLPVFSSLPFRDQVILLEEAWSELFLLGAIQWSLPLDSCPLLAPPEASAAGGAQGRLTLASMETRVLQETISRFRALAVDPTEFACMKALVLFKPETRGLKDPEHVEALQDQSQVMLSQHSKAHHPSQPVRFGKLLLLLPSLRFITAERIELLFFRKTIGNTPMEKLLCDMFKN

[6] = nonselective effects on VP16 transactivation – cell-based, luminescence, CHO-S, high throughput, counter-screen for NR2E3 agonist project, confirmation (AID 624379;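 active = mean inhibition above a cutoff equal to the average over all tested compounds plus one standard deviation, cut at about 70% in these data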;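 also: 0% = DMSO with VP16-transfected cells and 100% = DMSO with cells lacking VP16; higher means less reporter light so more repression of VP16 activity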); conditions: CHO-S GAL4-VP16 luciferase reporter, at 3.98 µM, hits give high values
[7] = test system: transactivating tegument protein VP16 (Human herpesvirus 1); experiment: compounds suppressing VP16-driven luciferase signal – cell-based, luminescence, single concentration, counter-screen for SRC2 inhibitor project (AID 652007; in the data active = inhibition above about 36%); conditions: cell-based VP16 transactivation luciferase reporter, at 8.9 µM, hits give high values
[8] = biological target: Nuclear receptor coactivator 2 (Homo sapiens) (UniProt Q15596); experiment: inhibition of GAL4-SRC2 driven luciferase expression – cell-based, luminescence, HEK293, triplicate, confirmation (AID 652008;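 active = mean inhibition above 46.5%, the solvent-only control mean plus 3 SD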;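 also: 0% = DMSO-treated cells and 100% = Gossypol at 36 µM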); conditions: HEK293 GAL4-SRC2 luciferase reporter, at 8.9 µM, hits give high values
[9] = VP16-driven transactivation reporter suppression – cell-based, luminescence, HEK293, counter-screen for COUP-TFII antagonist project (AID 687007; in the data active = inhibition above about 13%); conditions: HEK293 Gal4-VP16 luciferase reporter, at 8.5 µM, hits give high values
[10] = biological target: COUP transcription factor 2 (Homo sapiens) (UniProt P24468); experiment: retest of COUP-TFII reporter suppressors – cell-based, luciferase reporter, HEK293, triplicate, confirmation (AID 687008;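 active = mean inhibition over three repeats above a set limit taken from the earlier primary screen, cut at about 38% in these data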;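 also: 100% = cells given the luciferase reporter alone without the COUP-TF2 vector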); conditions: HEK293 NGFI-A luciferase reporter, luminescence; at 8.5 µM; hits give high values
COUP transcription factor 2 (Homo sapiens), sequence (P24468 whole entry, looked up): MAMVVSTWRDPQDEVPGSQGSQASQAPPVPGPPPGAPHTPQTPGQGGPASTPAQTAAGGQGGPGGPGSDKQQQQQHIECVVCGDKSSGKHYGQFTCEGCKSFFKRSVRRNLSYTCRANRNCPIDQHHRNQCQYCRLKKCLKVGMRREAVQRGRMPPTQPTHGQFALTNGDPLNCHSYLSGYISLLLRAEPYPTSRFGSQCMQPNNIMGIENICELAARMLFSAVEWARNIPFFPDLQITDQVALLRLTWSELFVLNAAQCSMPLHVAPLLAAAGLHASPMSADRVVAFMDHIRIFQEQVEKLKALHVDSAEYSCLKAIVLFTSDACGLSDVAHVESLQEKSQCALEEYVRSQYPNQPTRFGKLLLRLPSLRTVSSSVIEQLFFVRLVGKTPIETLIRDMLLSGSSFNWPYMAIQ

[11] = StAR promoter reporter inhibitors, counter-screen for LRH-1 inverse agonist project, cell-based, luminescence, high throughput (AID 651611; in the data active = inhibition above about 28%); conditions: StAR promoter luciferase reporter counterscreen, at 3.6 µM, hits give high values
[12] = biological target: Nuclear receptor subfamily 5 group A member 2 (Homo sapiens) (UniProt O00482); experiment: NR5A2 activity suppression in reporter cells – cell-based, luminescence, confirmation (AID 651613; in the data active = inhibition above about 42%;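 also: HEK293T cells co-transfected with LRH-1 and StAR promoter luciferase reporter; 0% = vehicle wells and 100% = parental cells lacking receptor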); conditions: cell-based LRH-1 luciferase reporter, inverse agonism; at 3.6 µM; hits give high values
Nuclear receptor subfamily 5 group A member 2 (Homo sapiens), sequence (O00482 whole entry, looked up): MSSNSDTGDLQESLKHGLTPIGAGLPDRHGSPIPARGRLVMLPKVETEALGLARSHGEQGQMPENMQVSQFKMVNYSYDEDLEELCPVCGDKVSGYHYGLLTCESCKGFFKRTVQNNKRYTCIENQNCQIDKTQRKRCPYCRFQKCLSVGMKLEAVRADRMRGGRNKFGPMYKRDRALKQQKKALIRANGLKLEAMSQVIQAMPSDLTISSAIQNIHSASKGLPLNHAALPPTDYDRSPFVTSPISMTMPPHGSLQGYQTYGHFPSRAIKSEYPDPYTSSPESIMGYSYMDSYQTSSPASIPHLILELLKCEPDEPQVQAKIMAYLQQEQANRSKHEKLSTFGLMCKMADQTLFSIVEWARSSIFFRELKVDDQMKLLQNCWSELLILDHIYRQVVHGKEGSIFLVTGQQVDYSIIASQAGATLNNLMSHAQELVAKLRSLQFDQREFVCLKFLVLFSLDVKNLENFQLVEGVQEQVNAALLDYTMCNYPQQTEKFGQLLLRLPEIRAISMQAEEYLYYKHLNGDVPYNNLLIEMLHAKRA

[13] = biological target: Steroidogenic factor 1 (Homo sapiens) (UniProt Q13285); experiment: inverse agonism at SF1 nuclear receptor – cell-based, luminescence, high throughput, counter-screen for LRH-1 inverse agonist project (AID 651614; in the data active = inhibition above about 44%;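 also: cells cotransfected with StAR promoter reporter and SF1 expression vector; 0% = vehicle on cells with receptor and 100% = vehicle on cells lacking receptor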); conditions: cell-based SF1 luciferase reporter, at 3.6 µM, hits give high values
Steroidogenic factor 1 (Homo sapiens), sequence (Q13285 whole entry, looked up, the tested form may be a part): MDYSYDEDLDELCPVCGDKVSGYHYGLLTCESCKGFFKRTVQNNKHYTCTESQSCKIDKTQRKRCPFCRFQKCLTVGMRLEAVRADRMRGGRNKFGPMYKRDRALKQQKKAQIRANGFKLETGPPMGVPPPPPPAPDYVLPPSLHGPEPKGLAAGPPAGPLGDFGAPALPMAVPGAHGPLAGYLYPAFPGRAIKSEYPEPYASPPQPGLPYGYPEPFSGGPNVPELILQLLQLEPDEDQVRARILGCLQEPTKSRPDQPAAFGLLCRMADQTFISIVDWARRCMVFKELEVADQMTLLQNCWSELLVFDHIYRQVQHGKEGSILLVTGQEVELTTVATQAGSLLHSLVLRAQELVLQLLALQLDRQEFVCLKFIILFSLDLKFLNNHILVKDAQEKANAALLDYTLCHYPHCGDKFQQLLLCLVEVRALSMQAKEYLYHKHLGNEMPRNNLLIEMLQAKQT

[14] = compounds suppressing VP16-driven luciferase signal – cell-based, luminescence, high throughput, counter-screen for LRH-1 inverse agonist project (AID 651615; in the data active = inhibition above about 33%); conditions: Gal4-VP16 luciferase reporter cells, at 3.6 µM, hits give high values

SMILES | inhibition [1] | inhibition [2] | inhibition [3] | inhibition [4] | inhibition [5] | inhibition [6] | inhibition [7] | inhibition [8] | inhibition [9] | inhibition [10] | inhibition [11] | inhibition [12] | inhibition [13] | inhibition [14]
Cc1ccc(C)c(S(=O)(=O)N2CCN(c3ncnc4sccc34)CC2)c1 | 63.1% (active) | 59.6% (active) | 57.9% (active) | 56.5% (active) | 93.9% (active) | 82.7% (active) | 32.8% | 53.3% (active) | 20.1% (active) | 49.9% (active) |  |  |  | 
OCCCNc1nccc(-c2cc(Nc3cccc(Cl)c3)ncn2)n1 | 95% (active) | 95.2% (active) | 83.5% (active) | 95.1% (active) | 100% (active) | 93.9% (active) | 57.9% (active) | 49.7% (active) | 6.3% | 31.2% | 88.5% (active) | 108% (active) | 96.5% (active) | 93.2% (active)
Cc1ccsc1C(=O)OCC(=O)c1cc(C)n(CC2CCCO2)c1C (configuration not stated) | 73.4% (active) | 65.6% (active) | 49.5% (active) | 44.4% (active) | 70.8% (active) | 50.3% | 59.5% (active) | 85% (active) | 78.4% (active) | 97.7% (active) | 66.9% (active) | 15.3% | 61.6% (active) | 39.8% (active)
Cc1oc2c(F)c(F)c(F)c(F)c2c1S(=O)(=O)Nc1cccc(C(F)(F)F)c1 | -6.6% | 11.6% | 12.8% | 4.85% | 100% (active) | 93.3% (active) |  |  |  |  |  |  |  | 
CC(=O)NC(c1ccc2ccccc2c1)c1ccc2cccnc2c1O (configuration not stated) | 81.5% (active) | 79.2% (active) | 70.4% (active) | 74.3% (active) |  |  |  |  |  |  | 86.3% (active) | 104% (active) | 87.6% (active) | 79.9% (active)
